This passage reports inhibition results from PubChem BioAssay AID488896 (Broad Institute, 2010).

In all, about 320,000 compounds went through this assay and about 3,100 (0.97%) were called active.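 The calls were made as follows: active = mean replicate inhibition of at least 70% and a set share of replicates each scoring 70 or more; inconclusive = meets just one of the two criteria; inactive = fails both criteria.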 The entries come from a sample that favours actives as a whole.

In the experiment the target is Scavenger receptor class B member 1 (Mus musculus) (UniProt Q61009). The experiment can be described thus: inhibitors of SR-BI mediated HDL lipid uptake, primary screen, ldlA[mSR-BI] cells, fluorescence, single point (AID 488896).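 Also: 0% = median of neutral control wells and 100% = median of positive control wells.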 To be noted: ldlA[mSR-BI] CHO cells, DiI-HDL uptake fluorescence, 3 h; at 12.5 µM; hits give high values.
Chain of Scavenger receptor class B member 1 (Mus musculus) (Q61009 whole entry, looked up): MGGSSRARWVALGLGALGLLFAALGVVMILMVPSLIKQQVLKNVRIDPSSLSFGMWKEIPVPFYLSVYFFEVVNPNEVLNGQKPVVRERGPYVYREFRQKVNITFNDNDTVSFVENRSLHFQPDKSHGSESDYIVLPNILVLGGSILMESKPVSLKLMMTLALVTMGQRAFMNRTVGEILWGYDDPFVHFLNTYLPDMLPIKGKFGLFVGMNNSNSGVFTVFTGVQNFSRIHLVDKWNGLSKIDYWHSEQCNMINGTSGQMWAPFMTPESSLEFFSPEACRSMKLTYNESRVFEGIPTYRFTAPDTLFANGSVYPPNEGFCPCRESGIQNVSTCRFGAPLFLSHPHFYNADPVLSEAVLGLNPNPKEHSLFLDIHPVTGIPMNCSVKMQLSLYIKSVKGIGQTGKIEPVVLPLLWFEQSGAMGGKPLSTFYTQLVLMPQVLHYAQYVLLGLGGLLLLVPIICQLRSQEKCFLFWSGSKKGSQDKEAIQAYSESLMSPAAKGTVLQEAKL
For `CSCCC(NS(=O)(=O)c1ccc(C)cc1)C(=O)N(C)CC(=O)Nc1ccccc1Br` (configuration not stated), the inhibition was 16.3% (inactive).

As for `Cc1cc(C(=O)CSc2nc(N)cc(=O)[nH]2)c(C)n1CCc1ccc(Cl)cc1`, the inhibition was 83.8% (active).

Turning to `O=C(NNC(=O)c1ccc2ccccc2c1)c1ccc(Cl)cc1`, the inhibition was -17.1% (inactive).

Take `Cc1ccc(C2=Nc3c(ccc4ccccc34)C(c3ccncc3)=NN2)cc1`: the inhibition is 2.19% (inactive).

On to `CCCCN(C(=O)CSCc1ccc(C)cc1)c1c(N)n(Cc2ccccc2)c(=O)[nH]c1=O`, for which the inhibition is 7.84% (inactive).

In the case of `COc1ccccc1C(=O)c1ccccc1C(=O)c1ccccc1`, the inhibition is 6.29% (inactive).

Turning to `CC(C)(C)OC(=O)N1CCC(C(=O)Nc2cccc(C(=O)NCCc3ccccc3)c2)CC1`, the inhibition is 52.6% (inactive).

`CCOc1cc(/C=N/NC(=O)c2cccc(S(=O)(=O)N3CCOCC3)c2)ccc1OCC(=O)N(C)C`: the inhibition was 23.7% (inactive).

As for `CC/C(=C(/c1ccccc1)c1ccc(OCC[N+](C)(C)C)cc1)c1ccccc1`, the inhibition was -44.1% (inactive).

As to `COc1cc(OC)cc(-c2nnc(N(C)C(=O)c3ccncc3)s2)c1`, the inhibition is 45% (inactive).

Turning to `COc1ccc(Cn2cc(CN3CCS(=O)(=O)N(Cc4ccc(-c5cccc(Cl)c5)cc4)C(C)C3=O)nn2)cc1` (configuration not stated), the inhibition is 34.7% (inactive).

With `Cc1nc(-c2ccc(F)cc2)c(CC(=O)N(C)CC(=O)Nc2c(C)cccc2C)s1`, the inhibition was -10.6% (inactive).

On to `Cc1ccc(S(=O)(=O)N2CCN(C(=O)c3cc(S(=O)(=O)N4CCOCC4)ccc3F)CC2)cc1`, for which the inhibition is -4.26% (inactive).

On to `O=C(Cc1ccc(S(=O)(=O)N2CCOCC2)s1)Nc1ccc(Br)c(C(F)(F)F)c1`, for which the inhibition is -43.4% (inactive).

Consider `O=C1OC(Cc2ccccc2)C(c2ccccc2)C1=O` (configuration not stated), for which the inhibition was -5.71% (inactive).

On to `COc1ccccc1NC(=O)c1cc(Cl)nc2ccccc12`, for which the inhibition is 66.5% (inactive).

As for `CN(C)C(CNC(=O)c1cc2ccccc2o1)c1ccccc1` (configuration not stated), the inhibition was 6.69% (inactive).

With `Oc1c(Cl)cc(Cl)c(Cl)c1Cc1c(O)c(Cl)cc(Cl)c1Cl`, the inhibition was 78.2% (active).

`Cc1nc2ccc(N)nc2nc1C`: the inhibition was 22.1% (inactive).

For the compound `Cc1cc(C)cc(NC(=O)NC2CCN(CC(=O)Nc3cccc(Cl)c3C)CC2)c1`, the inhibition is 74.4% (active).

As for `C=CC(=O)Nc1ccc(Nc2ccnc(Nc3ccc(N4CCN(C)CC4)cc3)n2)cc1`, the inhibition is 5.16% (inactive).

`COc1ccc(/C(C)=N\NC(=O)c2ccc(-c3ccccc3)cc2)c(F)c1`: the inhibition is 67.1% (inactive).

On to `CC(C)CN(C(=O)COC(=O)c1ccc(Cl)c(N)c1)c1c(N)n(Cc2ccccc2)c(=O)[nH]c1=O`, for which the inhibition is 21.7% (inactive).

Turning to `c1ccc(CCc2ccccn2)cc1`, the inhibition was -7.77% (inactive).

`Cc1ccc(NC(=O)c2ccc(Cl)nc2)cc1S(=O)(=O)N1CCOCC1`: the inhibition was 74.1% (active).

`Oc1c(CN2CCOCC2)ccc(CN2CCOCC2)c1O`: the inhibition was 0.438% (inactive).

In the case of `CC(C)c1ccc(C=NNc2ccc([N+](=O)[O-])cn2)cc1`, the inhibition was -2.92% (inactive).

For the compound `COc1ccc(-c2nn(-c3ccccc3)cc2C(=O)Nc2nccs2)cc1OC`, the inhibition was 74.4% (active).

For `COc1ccc2nc(NC(=O)c3ccc(Br)s3)sc2c1`, the inhibition is 55.7% (inactive).

As for `OCC(O)C1OCOC(C(O)CO)C1O` (configuration not stated), the inhibition was -38.2% (inactive).

Turning to `Cc1nc(Cl)cc(N/N=C/c2ccccc2)n1`, the inhibition was 15.7% (inactive).

Take `CNN/C(N=Cc1ccc([N+](=O)[O-])s1)=N\S(=O)(=O)c1cc(C)c(Cl)cc1SCc1ccccc1`: the inhibition was -9.94% (inactive).

`CC(C)Sc1nc(N)nc2c1ncn2C1OC(CO)C(O)C1O` (configuration not stated): the inhibition was -12.5% (inactive).

On to `c1ccc(C(=NNc2nc3ccccc3s2)c2ccccn2)cc1`, for which the inhibition is 40.5% (inactive).

As for `OCCN1CCN(c2nnc(-c3ccccc3)c3ccccc23)CC1`, the inhibition is 3.57% (inactive).

On to `Cc1cc(C(=O)CSc2nc(N)cc(=O)[nH]2)c(C)n1Cc1ccco1`, for which the inhibition is -21.5% (inactive).

On to `O=C(CN1CCC(NC(=O)Nc2ccccc2)CC1)Nc1cccc([N+](=O)[O-])c1`, for which the inhibition is 30.9% (inactive).

On to `COc1ccc(-c2nc3n(c2Br)CCC3)cc1`, for which the inhibition was 4.81% (inactive).

Turning to `COc1cccc(/C=N/NC(=O)CNC(=O)c2ccc(S(=O)(=O)N3CCOCC3)cc2)c1OC`, the inhibition is 8.73% (inactive).

As to `O=C(Nc1cccc(S(=O)(=O)Nc2ccc(Cl)cc2)c1)c1ccc2c(c1)OCCO2`, the inhibition is 70.2% (active).

Turning to `CCCC(O)(c1ccccc1)C(c1ccccc1)c1ccccn1` (configuration not stated), the inhibition is 11.7% (inactive).

As to `OCC1(CO)CC2(C1)CC(CO)(CO)C2`, the inhibition is -21.2% (inactive).

In the case of `O=C(CC1Sc2ccccc2NC1=O)NNc1ccc(Cl)c(Cl)c1` (configuration not stated), the inhibition was 45.6% (inactive).

Take `O=C(O)c1ccc(OCC2CCCO2)cc1` (configuration not stated): the inhibition was -17.3% (inactive).

Regarding `O=C1COc2c1ccc(O)c2O`, the inhibition was -17.3% (inactive).

On to `O=C(NNC(=O)c1cc(S(=O)(=O)N2CCCCC2)ccc1Cl)c1ccccc1O`, for which the inhibition is 108% (active).

For `CCOc1cc2ccccc2cc1C(=O)Nc1ccccn1`, the inhibition was 58.6% (inactive).

In the case of `CCCCN1CC(CO)Oc2cccc(F)c2S1(=O)=O` (configuration not stated), the inhibition is -10.7% (inactive).

On to `Cc1ccc(OCC(=O)Nc2ccc(N3CCN(C(=O)c4ccco4)CC3)cc2)c(C)c1`, for which the inhibition was 78% (active).

With `CCn1c(SCC(=O)N/N=C/C=C/c2ccccc2[N+](=O)[O-])nnc1-c1ccccc1`, the inhibition was 14.2% (inactive).

Turning to `CSc1ncnc2c1ncn2CC(=O)C1CCC2C3CCC4=CC(=O)CCC4(C)C3CCC12C` (configuration not stated), the inhibition is -12.4% (inactive).

As for `CC1=C(C)CC(C(=O)NNC(=O)c2ccccc2O)C(C(=O)O)C1` (configuration not stated), the inhibition is 13.9% (inactive).

`Cc1ccc(C)c(NC(=O)CN(C)C(=O)COc2ccc3ccccc3c2)c1`: the inhibition is 2.83% (inactive).

As to `CC(=NNC(=O)c1ccncc1)c1ccc(Cl)c(Cl)c1`, the inhibition is 6.02% (inactive).

`CCOc1ccc(Nc2nc(Cl)nc(N3CCN(c4ccc(OC)cc4)CC3)n2)cc1`: the inhibition is 73.8% (active).

For the compound `Cc1cc([N+](=O)[O-])ccc1NS(=O)(=O)c1ccccc1`, the inhibition was -11.2% (inactive).

Turning to `CCC(=O)Nc1ccccc1N1CCN(S(C)(=O)=O)CC1`, the inhibition was -20.6% (inactive).

As for `O=C(Nc1ccc(NC(=O)c2ccc3c(c2)OCO3)cc1)c1cccc(Cl)c1`, the inhibition was -14.8% (inactive).

For `O=C(N/N=C/c1ccccc1O)/C(=C/c1ccccc1)CCO`, the inhibition is 24.8% (inactive).

On to `O=C(N/N=C/c1ccccc1O)C1CCCC1`, for which the inhibition is 4.81% (inactive).

In the case of `COCCN(C(=O)C(C)N1C(=O)c2ccccc2C1=O)c1c(N)n(CC(C)C)c(=O)[nH]c1=O` (configuration not stated), the inhibition was -16.4% (inactive).

As for `N#C/C(=C\c1ccccc1C(F)(F)F)C(=O)Nc1ccccc1F`, the inhibition is -32.2% (inactive).

Consider `CCC(C)C1(C2CCCC2)NC(=O)NC1=O` (configuration not stated), for which the inhibition is -1.25% (inactive).

For `CN(CCc1ccccc1)C(=O)c1cccc(NC(=O)Cc2cccc(NC(=O)C3CCCN(C(=O)CCc4ccccc4)C3)c2)c1` (configuration not stated), the inhibition was 78.5% (active).

Turning to `COc1ccc(Cl)cc1NC(=O)c1oc(C)nc1C`, the inhibition is 10.4% (inactive).

`CCOc1ccc(-n2c(O)c(/C=N/Nc3nnc(C)c(=O)[nH]3)c3ccccc3c2=O)cc1`: the inhibition was 108% (active).

As for `CCOc1cc(NC(=S)NCc2ccco2)c(OCC)cc1NC(=O)c1ccco1`, the inhibition was 43.4% (inactive).

As to `COc1ccc(-c2nc3c(s2)CCc2onc(-c4ccc(OC)cc4)c2-3)cc1`, the inhibition was 75.1% (active).

Regarding `CCCCC(=O)Nc1ccccc1N1CCN(c2ccc(F)cc2)CC1`, the inhibition was 34% (inactive).

For the compound `CCOc1cc(NS(=O)(=O)c2ccc(OC)cc2)c(OCC)cc1NC(C)=O`, the inhibition is -2.12% (inactive).

Take `CN(C)c1ccc(/C=N/Nc2cc(N3CCOCC3)nc(N3CCOCC3)n2)cc1`: the inhibition is 78.8% (active).

Turning to `CCC1([N+](=O)[O-])COC(c2ccc(C(C)C)cc2)OC1` (configuration not stated), the inhibition is -13.9% (inactive).

In the case of `Nc1cccc(-c2cc(-c3ccccc3)nc(-c3cccc(N)c3)n2)c1`, the inhibition is 102% (active).

Regarding `O=C(N/N=C/c1ccc(OCC2COCCO2)cc1)c1ccc(Br)cc1` (configuration not stated), the inhibition is 74.1% (active).

As to `COc1cccc(C=CC(=O)C=CC=Cc2ccccc2)c1`, the inhibition was -11.1% (inactive).

On to `COc1cc(/C=C/c2ccc(/C=C/c3cc(OC)c(OC)c(OC)c3)cc2)cc(OC)c1OC`, for which the inhibition was 51.2% (inactive).

In the case of `CCOC(=O)/C(=N\Nc1ccccc1[N+](=O)[O-])c1csc(Nc2ccccc2)n1`, the inhibition was 106% (active).

As for `CC(C)(C)c1nnc2sc(SCC(O)=C(C#N)c3nc4ccccc4[nH]3)nn2c1=O`, the inhibition was 22.5% (inactive).

Regarding `COC(=O)Cc1nc2c(N)nc(N)nc2[nH]c1=O`, the inhibition is -15.9% (inactive).

For `COc1ccc(S(=O)(=O)N2CCc3ccccc32)cc1C(=O)Nc1cc(S(C)(=O)=O)ccc1Cl`, the inhibition is 27.5% (inactive).

With `O=[N+]([O-])c1ccc(N=NNc2ccc([N+](=O)[O-])cc2)cc1`, the inhibition is -5.77% (inactive).

On to `O=C1/C(=C\c2ccc([N+](=O)[O-])cc2)CS(=O)(=O)C/C1=C/c1ccc([N+](=O)[O-])cc1`, for which the inhibition was 17.7% (inactive).

Take `CC1=NN(C(=O)c2ccc(Br)cc2)C(O)(c2ccccc2)C1` (configuration not stated): the inhibition was 88.2% (active).

Consider `CCOC(=O)c1ccc(NC(=S)N2CCCC2)cc1`, for which the inhibition was -10.4% (inactive).

`CN1C(c2ccc(F)cc2)=CS/C1=C(/C#N)c1nnc2n1-c1ccccc1SC2`: the inhibition is 32.2% (inactive).

For the compound `C=CCNC(=O)c1cc(-c2ccccc2O)on1`, the inhibition was 44.1% (inactive).

Take `Oc1[nH]c2ccccc2c1N=Nc1c(F)c(F)c(F)c(F)c1F`: the inhibition was 15.7% (inactive).

Regarding `Cc1nc2ccc(NC(=O)c3cccc(S(=O)(=O)N4CCOCC4)c3)cc2s1`, the inhibition was 72.3% (active).

On to `Cc1cccc(Nc2nc(-c3ccccc3)cs2)n1`, for which the inhibition is 52.4% (inactive).

Turning to `CN(CCNC(=O)c1cc2c(-c3ccccc3F)nn(C)c2s1)C1CCCCC1`, the inhibition is 42% (inactive).

Turning to `C=CCOC(=O)N1CCC2CC1c1cc(-c3ccc(OC)cc3)ccc12` (configuration not stated), the inhibition is -4.14% (inactive).

`COc1cc(C(=O)NCC2(c3ccccc3)CCCC2)ccc1OC(C)C`: the inhibition was 3.63% (inactive).

Usually inhibition stands for the change of the read-out against control, counted positive when it falls.
